# Assay results taken from PubChem BioAssay AID588382 (National Center for Advancing Translational Sciences (NCATS), 2011).
# The campaign covered roughly 1,300 compounds. About 150 (12%) were called active. Not shown: some 30% with an inconclusive outcome. This excerpt belongs to a sample that is enriched for actives. A number with no mark means an inactive call. Calls come from the whole dose curve; as a rule, active = well fitted cell-killing curve with a large enough effect; inconclusive = small, poorly fitted or top-dose-only effect, or effect the other way; inactive = flat fitted curve, though single readings scatter.
# Experiment: qHTS of small molecules that selectively kill Giardia lamblia: Hit Validation in HepG2 cytotox;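 note: compound exposure lasted overnight at 37 deg C; nearly all actives have a fitted effect of over 55% in size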;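 for activity change, negative = cytotoxicity: viability measured as cellular ATP by ATPLite luminescence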
# Details: cell viability; Potency: HepG2 cytotoxicity; series mostly up to 38.3 µM; activity change, negative = cytotoxicity: at the top concentration
# Method in brief: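 Counterscreen cytotoxicity: ATPLite luminescence (15 min, room temperature) measured in HepG2 cells exposed overnight at 37 deg C to pin-transferred compound (23 nL) after overnight pre-incubation.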
# % is set by controls: 0 for no effect and ±100 for the full control effect; potency is the fitted concentration of half-maximal effect.
Structure (SMILES),"activity change, negative = cytotoxicity",Potency
O=C(Cc1c(F)cccc1Cl)Nc1ncc([N+](=O)[O-])s1,-17.9%,–
Cc1cccnc1NC(=O)c1ccc([N+](=O)[O-])o1,5.86%,–
C/C(=N/NC(=O)C(O)(c1ccccc1)c1ccccc1)c1ccc([N+](=O)[O-])o1,-24.8%,–
Cc1ccccc1C(=O)N/N=C/c1ccc([N+](=O)[O-])s1,–,18.5 µM (active)
Cc1[nH]c2ccccc2c1C(=O)C(C)OC(=O)c1ccc([N+](=O)[O-])o1 (stereo not given),22.2%,–
CCOC(=O)c1ccc(NS(C)(=O)=O)cc1,10.8%,–
O=C(Nc1ccc(S(=O)(=O)N2CCCC2)cc1)c1ccc([N+](=O)[O-])o1,–,2.93 µM (active)
Cn1cc([N+](=O)[O-])c(C(=O)Nc2sc3c(c2C#N)CCC3)n1,–,2.33 µM (active)
O=C1c2ccccc2C(=O)c2c1ccc1c(=O)n(C3CCCCC3)[nH]c21,0.154%,–
Cc1ccc(C(C(=O)NCc2ccco2)N(C(=O)CNC(=O)c2cccs2)c2c(C)cccc2C)cc1 (stereo not given),2.07%,–
O=c1[nH]c2cccnc2n1-c1ccc([N+](=O)[O-])cc1,17%,–
COC(=O)Nc1nc2ccc(SC(C)C)cc2[nH]1,29%,–
O=C(COc1cccnc1[N+](=O)[O-])NCc1cccs1,7.57%,–
CC1CCc2c(sc(NC(=O)Cn3cnc([N+](=O)[O-])n3)c2C(N)=O)C1 (stereo not given),-5.73%,–
CC(NC(=O)COc1cccnc1[N+](=O)[O-])c1ccc(Cl)cc1 (stereo not given),1.74%,–
O=[N+]([O-])c1nn(-c2ccc3c(c2)OCCO3)n(O)c1=NC1CCN(Cc2ccccc2)CC1,-1.51%,–
CCc1cccc(N=c2c([N+](=O)[O-])nn(-c3ccc(Cl)cc3)n2O)c1,18.4%,–
Cc1ncc([N+](=O)[O-])n1CCOC(=O)C12CC3CC(CC(C3)C1)C2,-0.852%,–
COc1cc(/C=C/c2onc(C)c2[N+](=O)[O-])cc(OC)c1OC,0.264%,–
Cc1ccc(C(=O)c2c3ccc([N+](=O)[O-])cc3[n+]([O-])n2CCC(N)=O)cc1,19%,–
Cc1ccc(-c2nnc(NC(=O)c3ccc([N+](=O)[O-])o3)o2)c(C)c1,-10.4%,–
O=[N+]([O-])c1ccc(/C=N/Nc2nc(N3CCCC3)nc(N3CCCC3)n2)o1,27.3%,–

Structure (SMILES),"activity change, negative = cytotoxicity",Potency
O=S(=O)(Nc1cc(Sc2cccc3cccnc23)c(O)c2ccccc12)c1ccc(F)cc1,–,4.65 µM (active)
CCOC(=O)Cn1c(=NC(=O)c2ccc([N+](=O)[O-])s2)sc2ccccc21,-12.7%,–
Cc1cc(NC(=O)c2ccc([N+](=O)[O-])o2)ccc1NC(=O)c1ccco1,–,2.93 µM (active)
CC(=O)CSc1ccc(-c2nc3ccccc3[nH]2)cn1,–,14.7 µM (active)
COc1ccc(-n2c(C)cc(C(=O)COc3ccc(C)nc3[N+](=O)[O-])c2C)cc1,0.437%,–
c1csc(-c2ccc(N3CCOCC3)nn2)c1,–,6.56 µM (active)
CSC1SCC2C(=O)N(C)C(C(C)C)C(=O)OCC(NC(=O)c3cnc4ccccc4n3)C(=O)NC(C)C(=O)N(C)C1C(=O)N(C)C(C(C)C)C(=O)OCC(NC(=O)c1cnc3ccccc3n1)C(=O)NC(C)C(=O)N2C (stereo not given),–,0.0117 µM (active)
CCOC(=O)Cc1csc(NC(=S)NC(=O)c2ccc(C)cc2)n1,–,2.93 µM (active)
COc1cc(/C=C/c2ccc3cccc(OC)c3n2)c(O)c([N+](=O)[O-])c1,-0.206%,–
Cc1ccc(N=c2c([N+](=O)[O-])nn(-c3ccccc3)n2O)c(C)c1,-15.1%,–
Cc1cc(N2CCN(C)CC2)nc2ccc(NC(=S)N3CCN(c4ccc(Cl)cc4)CC3)cc12,-17.9%,–
Cc1ncc([N+](=O)[O-])n1CCOC(=O)NC(NCc1cccnc1)C(Cl)(Cl)Cl (stereo not given),-2.24%,–
Cc1ccc([C@@H]2CC=C(C(=O)O)[C@H](c3ccc(Cl)cc3)N2S(=O)(=O)c2ccc(C)cc2)cc1,8.99%,–
COC(=O)c1sc(NC(=O)COc2cccnc2[N+](=O)[O-])c(C(=O)OC)c1C,0.168%,–
Cc1cc([N+](=O)[O-])nn1Cc1ccc(F)cc1,-0.393%,–
Nc1nc(Cl)nc2c1ncn2[C@H]1C[C@H](O)[C@@H](CO)O1,-5.68%,–
Cc1ncc([N+](=O)[O-])n1CCOC(=O)Nc1ccc(Cl)c(Cl)c1,8.58%,–
O=C(N/N=C\c1ccc([N+](=O)[O-])o1)C1COc2ccccc2O1 (stereo not given),-26.2%,–
Nc1ccc[n+](CC(=O)c2ccc(F)cc2)c1,–,1.65 µM (active)
O=C(Cc1csc(Nc2nc(=S)[nH]c3ccccc23)n1)NCCCN1CCN(c2ccccc2F)CC1,–,16.5 µM (active)
Cc1cnc(N=Nc2ccccc2)[nH]1,9.01%,–
NCCCn1c(C(=O)c2cc(Cl)c(N)c(Cl)c2)c2ccccc2[n+]1[O-],-8.28%,–

Structure (SMILES),"activity change, negative = cytotoxicity",Potency
O=C(NCc1ccco1)NC(=O)c1csc([N+](=O)[O-])c1,10.6%,–
COc1ccc(NS(=O)(=O)c2ccc(C)cc2)c([N+](=O)[O-])c1,13.3%,–
COc1cc(/C=C2\SC(=O)N(c3ccc(Cl)cc3)C2=O)cc([N+](=O)[O-])c1O,10.2%,–
O=C(Nc1cccc(NC(=O)c2ccccc2Cl)c1)c1ccc([N+](=O)[O-])o1,–,2.61 µM (active)
O=[N+]([O-])c1ncccc1Oc1nc(-c2cccnc2)nc2ccccc12,13.1%,–
O=C(c1ccco1)N1CCN(Cc2cc(=O)c(OCc3ccc([N+](=O)[O-])cc3)co2)CC1,5.68%,–
Cc1ccc(S(=O)(=O)N2[C@@H](c3ccc(Cl)cc3)C(C(=O)O)=CC[C@H]2c2cccc(Cl)c2)cc1,4.59%,–
CC(NC(=O)C12CC3CC(CC(C3)C1)C2)C(=O)NN=Cc1ccc([N+](=O)[O-])o1 (stereo not given),-23.4%,–
O=C(NNC(=O)c1cc(-c2ccncc2)nc2ccccc12)c1ccccc1O,-18.8%,–
CC/C=C1/N=C2C(=O)N(C)C(=O)N=C2N(C)N1,–,3.29 µM (active)
O=C(Nc1ccc(-c2nc3ncccc3o2)cc1)c1ccc([N+](=O)[O-])o1,–,4.65 µM (active)
CS(=O)(=O)N1CCN(c2ccc(NC(=O)c3ccc([N+](=O)[O-])o3)cc2)CC1,–,3.69 µM (active)
CCCCCN=Cc1c(C)[nH]n(-c2nc3ccccc3s2)c1=O,–,0.329 µM (active)
Cc1cc(C)cc(N=c2c([N+](=O)[O-])nn(-c3ccc4c(c3)OCCO4)n2O)c1,-0.929%,–
Cn1c(=O)c(=O)n(C)c2cc([N+](=O)[O-])c(N3CCOCC3)cc21,-8.79%,–
CN(C)c1ccc(C2Nc3cccc4cccc(c34)N2)cc1,-11.1%,–
NNC(=O)c1cccc(Cn2cc(Br)c([N+](=O)[O-])n2)c1,17.3%,–
CCCC(=O)NC(=S)NNC(=O)c1ccc([N+](=O)[O-])cc1,0.795%,–
Cc1cccc(CCN=c2c([N+](=O)[O-])nn(-c3ccccc3)n2O)c1,0.954%,–
CN(C(=O)c1ccc(N2CCCCC2)c([N+](=O)[O-])c1)C1CCS(=O)(=O)C1 (stereo not given),11.3%,–
NC(=O)c1ccc(Nc2ccc([N+](=O)[O-])cc2[N+](=O)[O-])cc1,-4.24%,–
